Common to all, as to experiment: NCI-60 one-dose screen, 48 h (100 = growth as untreated, 0 = no growth, -100 = all killed)
One test deals with SR leukemia. The following applies: 10 µM unless noted.
In the next test the test system is RPMI-8226 leukemia. Particulars: 10 µM unless noted.
A further test concerns OVCAR-8 ovarian. Particulars: 10 µM unless noted.
A further test deals with OVCAR-5 ovarian. Particulars: 10 µM unless noted.
Another test relates to OVCAR-4 ovarian. Particulars: 10 µM unless noted.
The test system of the next test is SK-OV-3 ovarian. Particulars: 10 µM unless noted.
The next test has as its system IGROV1 ovarian. The following applies: 10 µM unless noted.
For the next test, the system named is OVCAR-3 ovarian. Particulars: 10 µM unless noted.
The next test has as its system NCI/ADR-RES ovarian. Particulars: 10 µM unless noted.
The test system of the next test is T-47D breast. Particulars: 10 µM unless noted.
A further test concerns BT-549 breast. Particulars: 10 µM unless noted.
The test system of the next test is MDA-MB-435 melanoma. The following applies: 10 µM unless noted.
A further test deals with HCT-116 colon. The following applies: 10 µM unless noted.
The next test has as its system HCC-2998 colon. Particulars: 10 µM.
The subject of a further test is KM12 colon. The following applies: 10 µM unless noted.
A further test relates to MCF7 breast. The following applies: 10 µM unless noted.
The subject of a further test is SW-620 colon. Particulars: 10 µM unless noted.
The next test concerns HS 578T breast. Particulars: 10 µM.

The text below walks through data of PubChem BioAssay (NCI).

This is part of a sample that, as a whole, favours compounds with a hit. Of some 83,000 tested, about 20% had one in any assay.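 Cells were grown in 96-well plates and exposed to the test compound at a single concentration for 48 hours; results are reported as percent growth, with values below 10 considered active.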 A number with no mark means an inactive call. The source made the active and inactive calls.

For `CS(=O)(=O)CCNCc1ccc(-c2ccc3ncnc(Nc4ccc(OCc5cccc(F)c5)c(Cl)c4)c3c2)o1`, the growth in the test on SR leukemia was 3.31% (active); in the test with RPMI-8226 leukemia, -15.4% (active); in the test on OVCAR-8 ovarian, -26.5% (active); in the test on OVCAR-5 ovarian it was 65.2%; in the test with OVCAR-4 ovarian, -51.2% (active); in the test with SK-OV-3 ovarian, -6.37% (active). Besides, the growth in the test on IGROV1 ovarian was 9.76% (active); in the test on OVCAR-3 ovarian, -63.1% (active); with NCI/ADR-RES ovarian, 8.75% (active); in the test with T-47D breast it was -11.9% (active); with BT-549 breast it was 8.25% (active); with MDA-MB-435 melanoma, 31.2%. Further, the growth with HCT-116 colon is 41.2%; in the test with HCC-2998 colon, -83.6% (active); with KM12 colon it was -34.9% (active).
In the case of `Cn1ccnc1C(=O)/C=C/c1ccc(CC(=O)Nc2ccc(C(F)(F)F)cc2)cc1`, the growth in the test with SR leukemia is 1.17% (active); with RPMI-8226 leukemia it was 3.07% (active); in the test on OVCAR-8 ovarian, -25.8% (active); in the test on OVCAR-5 ovarian it was 22.9%; with OVCAR-4 ovarian it was 43.1%; with SK-OV-3 ovarian it was 53.5%. Besides, the growth is 9.94% (active) with IGROV1 ovarian; 9.48% (active) in the test with OVCAR-3 ovarian; 6.64% (active) with NCI/ADR-RES ovarian; 3.52% (active) with T-47D breast; 3.71% (active) with BT-549 breast; 30.6% with MDA-MB-435 melanoma. For the same compound, the growth in the test on MCF7 breast is 8.41% (active); in the test on HCT-116 colon it was 6.67% (active); in the test on HCC-2998 colon, 0.221% (active); in the test with KM12 colon, 4.24% (active).
On to `Clc1nc(Cl)c2ncn(CC#CCn3cnc4c(Cl)nc(Cl)nc43)c2n1`, for which the growth with SR leukemia is -52.6% (active); in the test with RPMI-8226 leukemia, -56.6% (active); in the test with OVCAR-8 ovarian, -34.8% (active); in the test on OVCAR-5 ovarian, -2.99% (active); with OVCAR-4 ovarian, -70.8% (active); with SK-OV-3 ovarian, 87.5%. The growth with IGROV1 ovarian was -75.4% (active); with OVCAR-3 ovarian it was -90.9% (active); in the test with NCI/ADR-RES ovarian, 59.8%; in the test on T-47D breast, -21.5% (active); with MDA-MB-435 melanoma, 4.04% (active); with SW-620 colon, -44.7% (active). Also, the growth in the test on MCF7 breast was -22.8% (active); with HCT-116 colon, -34.6% (active); in the test on KM12 colon, -45.8% (active).
In the case of `CC1(C)NC(=O)c2[nH]c3c(Cl)c(Cl)ccc3c2C1C#N` (configuration not stated), the growth in the test on SR leukemia was 67.5%; with RPMI-8226 leukemia, 69.6%; with OVCAR-8 ovarian it was 89.2%; with OVCAR-5 ovarian it was 85.2%; in the test on OVCAR-4 ovarian, 60.7%; in the test with SK-OV-3 ovarian it was 100%. Further, the growth with IGROV1 ovarian is 100%; with OVCAR-3 ovarian, 82.4%; with NCI/ADR-RES ovarian it was 85%; in the test on T-47D breast, 59.2%; in the test on MDA-MB-435 melanoma, 88.1%; in the test with SW-620 colon, 105%. For the same compound, the results for the growth in the test on MCF7 breast, in the test with HCT-116 colon and in the test on KM12 colon were 87%, 83.6% and 93.4%, respectively.
With `COC(=O)[C@]12CC[C@@H](C)[C@H](C)[C@@H]1C1=CC[C@@H]3[C@@]4(C)C(c5cnco5)=C[C@@](C)(CO)C4=CC[C@@]3(C)[C@]1(C)CC2`, the growth is 21.1% in the test with SR leukemia; 26.1% with RPMI-8226 leukemia; 60.8% with OVCAR-8 ovarian; 78.8% with OVCAR-5 ovarian; 40.6% in the test on OVCAR-4 ovarian; 67.2% in the test with SK-OV-3 ovarian. Moreover, the growth with OVCAR-3 ovarian is 50.1%; in the test on HS 578T breast, 72.8%; in the test on NCI/ADR-RES ovarian it was 53.9%; with T-47D breast it was 14.7%; in the test on BT-549 breast it was 56.4%; in the test with MDA-MB-435 melanoma, 60.5%. Besides, the growth was 50.9% in the test with SW-620 colon; 37.1% in the test on MCF7 breast; 22.6% in the test on HCT-116 colon; 45.5% in the test on HCC-2998 colon; 37.2% in the test on KM12 colon.
Consider `C=C1C(=O)O[C@H]2[C@H]1CC/C(C=Nc1c(N)cc(C(F)(F)F)cc1C(F)(F)F)=C\CC[C@@]1(C)O[C@@H]21`, for which the growth is 0.897% (active) in the test on SR leukemia; -18.7% (active) in the test with RPMI-8226 leukemia; 4.81% (active) in the test with OVCAR-8 ovarian; -9.13% (active) with OVCAR-5 ovarian; -71.6% (active) in the test with OVCAR-4 ovarian; 48.8% in the test on SK-OV-3 ovarian. The growth was -93.8% (active) in the test with OVCAR-3 ovarian; 16.7% in the test on HS 578T breast; -23.1% (active) with NCI/ADR-RES ovarian; -27% (active) in the test with T-47D breast; -31.5% (active) in the test on BT-549 breast; -71.9% (active) in the test with MDA-MB-435 melanoma. Further, the growth with SW-620 colon was -54.9% (active); in the test on MCF7 breast, -2.09% (active); in the test on HCT-116 colon, -72.8% (active); in the test with KM12 colon it was 14.4%.
As to `CN1CCN(CCCOc2cccc3nc(Nc4ccc(Cl)c(C(F)(F)F)c4)ccc23)CC1`, the growth was -33.3% (active) with SR leukemia; 10.6% in the test on RPMI-8226 leukemia; 13.9% in the test with OVCAR-8 ovarian; 17.9% in the test with OVCAR-5 ovarian; 42.1% in the test on OVCAR-4 ovarian; 52.5% in the test with SK-OV-3 ovarian. In addition, the growth with OVCAR-3 ovarian is -4.07% (active); in the test on HS 578T breast, 32.6%; in the test with NCI/ADR-RES ovarian, -0.603% (active); with T-47D breast, 16.4%; in the test on BT-549 breast it was 59.1%; in the test with MDA-MB-435 melanoma, -21.4% (active). Moreover, the growth in the test on SW-620 colon is -54.8% (active); in the test on MCF7 breast it was -67.3% (active); in the test with HCT-116 colon it was -82.7% (active); in the test on HCC-2998 colon, -90.8% (active); in the test with KM12 colon it was -78% (active).
With `Brc1ccc([I+]c2ccc(Br)cc2)cc1`, the growth in the test with SR leukemia is 3.44% (active); in the test on RPMI-8226 leukemia it was 7.72% (active); in the test with OVCAR-8 ovarian, 11.6%; with OVCAR-5 ovarian, 61%; with OVCAR-4 ovarian, 22.3%; with SK-OV-3 ovarian, 43.6%. Moreover, the growth in the test with OVCAR-3 ovarian was 61.6%; with HS 578T breast it was 69.7%; with NCI/ADR-RES ovarian, 98.9%; with T-47D breast, 16.4%; with MDA-MB-435 melanoma, 19.5%; in the test on MCF7 breast, 7.26% (active). The growth in the test with HCT-116 colon is 8.91% (active); with HCC-2998 colon, 25%.
With `Cc1ccc(N)cc1CN1C(=O)c2ccccc2C1=O`, the growth was 87.4% with SR leukemia; 99.3% in the test with RPMI-8226 leukemia; 101% in the test on OVCAR-8 ovarian; 104% with OVCAR-5 ovarian; 110% in the test on OVCAR-4 ovarian; 94.2% with SK-OV-3 ovarian. For the same compound, the growth in the test on OVCAR-3 ovarian is 117%; in the test on HS 578T breast, 106%; in the test with NCI/ADR-RES ovarian, 107%; in the test on T-47D breast, 110%; in the test on MDA-MB-435 melanoma, 106%; in the test with MCF7 breast, 108%. Further, the results for the growth in the test on HCT-116 colon, with HCC-2998 colon and in the test on KM12 colon were 93.4%, 104% and 111%, respectively.
With `CO/C=C/C(=O)c1cc2cnc3c(=N)cc(NC(=O)C(C)C)c([nH]1)c23`, the growth was -24% (active) with SR leukemia; -38.1% (active) in the test on RPMI-8226 leukemia; 0.655% (active) in the test on OVCAR-8 ovarian; -16.3% (active) in the test with OVCAR-5 ovarian; -10.7% (active) in the test on OVCAR-4 ovarian; -25.7% (active) with SK-OV-3 ovarian. Moreover, the growth in the test with OVCAR-3 ovarian was -45.1% (active); with HS 578T breast it was -6.02% (active); in the test with NCI/ADR-RES ovarian, -9.63% (active); in the test with T-47D breast it was -53.1% (active); with BT-549 breast, -58.9% (active); in the test with MDA-MB-435 melanoma, -27.5% (active). In addition, the growth with SW-620 colon is -47.8% (active); with MCF7 breast, 1.14% (active); in the test with HCT-116 colon, -55.4% (active); in the test on HCC-2998 colon it was -21% (active); in the test with KM12 colon, -23.9% (active).
